Legend:
Experiment in all cases: log2 ratio of Biotin-Ahx-Ub-VS probe labelling (fragment/DMSO); higher = less target engagement (more negative = stronger competition), active = hit call of the paper (q ≤ 0.05, log2 ratio ≤ -1)
Details in all cases: compound concentration: 200 uM; treatment time: 3 h
[1] = molecular target: T1, USP19 (UniProt O94966)
T1 sequence (whole entry): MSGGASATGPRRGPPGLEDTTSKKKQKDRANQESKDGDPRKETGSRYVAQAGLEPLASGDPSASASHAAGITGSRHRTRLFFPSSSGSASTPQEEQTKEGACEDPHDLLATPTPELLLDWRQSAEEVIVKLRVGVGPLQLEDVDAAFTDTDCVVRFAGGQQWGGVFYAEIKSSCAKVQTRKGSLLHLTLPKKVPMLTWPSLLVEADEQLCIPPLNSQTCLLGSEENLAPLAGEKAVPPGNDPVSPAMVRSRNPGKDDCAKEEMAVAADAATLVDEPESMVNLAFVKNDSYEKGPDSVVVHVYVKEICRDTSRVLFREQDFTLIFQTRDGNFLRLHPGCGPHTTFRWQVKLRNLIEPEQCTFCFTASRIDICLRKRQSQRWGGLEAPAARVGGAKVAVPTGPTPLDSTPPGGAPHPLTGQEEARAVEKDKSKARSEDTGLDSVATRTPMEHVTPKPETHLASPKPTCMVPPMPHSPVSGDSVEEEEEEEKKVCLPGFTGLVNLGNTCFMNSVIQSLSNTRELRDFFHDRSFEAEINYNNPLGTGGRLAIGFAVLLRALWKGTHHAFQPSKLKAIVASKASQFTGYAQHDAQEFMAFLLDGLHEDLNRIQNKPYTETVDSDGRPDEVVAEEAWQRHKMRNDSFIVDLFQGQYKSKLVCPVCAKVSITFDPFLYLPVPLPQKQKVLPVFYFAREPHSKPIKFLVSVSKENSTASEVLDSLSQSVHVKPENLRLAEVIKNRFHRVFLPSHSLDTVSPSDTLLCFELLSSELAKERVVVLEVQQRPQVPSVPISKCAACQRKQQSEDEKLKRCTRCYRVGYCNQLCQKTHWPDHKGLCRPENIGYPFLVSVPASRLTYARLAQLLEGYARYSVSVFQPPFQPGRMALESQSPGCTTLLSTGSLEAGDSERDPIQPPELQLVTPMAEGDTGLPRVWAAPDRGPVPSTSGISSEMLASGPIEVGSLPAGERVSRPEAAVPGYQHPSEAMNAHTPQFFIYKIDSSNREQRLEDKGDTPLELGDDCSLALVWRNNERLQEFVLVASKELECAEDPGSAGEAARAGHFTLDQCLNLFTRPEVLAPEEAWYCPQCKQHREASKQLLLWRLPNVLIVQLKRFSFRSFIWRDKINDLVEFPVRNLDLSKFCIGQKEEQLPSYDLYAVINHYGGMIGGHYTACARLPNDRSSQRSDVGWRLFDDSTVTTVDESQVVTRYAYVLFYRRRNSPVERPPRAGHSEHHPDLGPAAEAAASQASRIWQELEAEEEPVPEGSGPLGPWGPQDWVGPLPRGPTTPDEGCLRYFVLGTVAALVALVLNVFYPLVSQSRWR
Method in brief: (§1)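 HEK293T lysate (495 µg per sample, in Tris/CHAPS/IGEPAL buffer with protease inhibitors) was treated in triplicate with fragment at 200 µM or with DMSO for 3 h. It was then treated with Biotin-Ahx-Ub-VS (0.5 µM final) for 1 h. Labelled DUBs were NeutrAvidin-enriched, digested with LysC and trypsin, and run by diaPASEF LC-MS/MS. Spectronaut label-free quantities were global-median-normalised. Values are average log2 ratios fragment/DMSO by unpaired t-test, using proteins with ≥2 unique peptides.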

[2] = molecular target: T2, USP22 (UniProt Q9UPT9)
T2 sequence (whole entry): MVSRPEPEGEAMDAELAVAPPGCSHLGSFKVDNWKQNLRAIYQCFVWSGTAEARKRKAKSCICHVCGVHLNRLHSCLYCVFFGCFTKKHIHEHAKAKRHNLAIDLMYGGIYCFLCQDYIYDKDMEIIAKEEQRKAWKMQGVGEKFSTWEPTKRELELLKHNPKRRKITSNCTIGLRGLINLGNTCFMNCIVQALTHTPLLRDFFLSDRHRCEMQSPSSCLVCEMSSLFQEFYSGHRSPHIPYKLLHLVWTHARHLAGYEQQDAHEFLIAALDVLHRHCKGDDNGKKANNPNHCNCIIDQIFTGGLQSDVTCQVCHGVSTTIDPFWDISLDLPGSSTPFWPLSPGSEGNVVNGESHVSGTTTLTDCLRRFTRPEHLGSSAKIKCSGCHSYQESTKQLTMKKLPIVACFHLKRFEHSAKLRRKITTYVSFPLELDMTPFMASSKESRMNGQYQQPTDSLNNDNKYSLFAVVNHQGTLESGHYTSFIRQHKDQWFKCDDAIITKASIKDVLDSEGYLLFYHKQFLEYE
Method in brief: as §1

[3] = molecular target: USP24 (UniProt Q9UPU5)
Method in brief: as §1

[4] = molecular target: T3, USP25 (UniProt Q9UHP3)
T3 sequence (whole entry): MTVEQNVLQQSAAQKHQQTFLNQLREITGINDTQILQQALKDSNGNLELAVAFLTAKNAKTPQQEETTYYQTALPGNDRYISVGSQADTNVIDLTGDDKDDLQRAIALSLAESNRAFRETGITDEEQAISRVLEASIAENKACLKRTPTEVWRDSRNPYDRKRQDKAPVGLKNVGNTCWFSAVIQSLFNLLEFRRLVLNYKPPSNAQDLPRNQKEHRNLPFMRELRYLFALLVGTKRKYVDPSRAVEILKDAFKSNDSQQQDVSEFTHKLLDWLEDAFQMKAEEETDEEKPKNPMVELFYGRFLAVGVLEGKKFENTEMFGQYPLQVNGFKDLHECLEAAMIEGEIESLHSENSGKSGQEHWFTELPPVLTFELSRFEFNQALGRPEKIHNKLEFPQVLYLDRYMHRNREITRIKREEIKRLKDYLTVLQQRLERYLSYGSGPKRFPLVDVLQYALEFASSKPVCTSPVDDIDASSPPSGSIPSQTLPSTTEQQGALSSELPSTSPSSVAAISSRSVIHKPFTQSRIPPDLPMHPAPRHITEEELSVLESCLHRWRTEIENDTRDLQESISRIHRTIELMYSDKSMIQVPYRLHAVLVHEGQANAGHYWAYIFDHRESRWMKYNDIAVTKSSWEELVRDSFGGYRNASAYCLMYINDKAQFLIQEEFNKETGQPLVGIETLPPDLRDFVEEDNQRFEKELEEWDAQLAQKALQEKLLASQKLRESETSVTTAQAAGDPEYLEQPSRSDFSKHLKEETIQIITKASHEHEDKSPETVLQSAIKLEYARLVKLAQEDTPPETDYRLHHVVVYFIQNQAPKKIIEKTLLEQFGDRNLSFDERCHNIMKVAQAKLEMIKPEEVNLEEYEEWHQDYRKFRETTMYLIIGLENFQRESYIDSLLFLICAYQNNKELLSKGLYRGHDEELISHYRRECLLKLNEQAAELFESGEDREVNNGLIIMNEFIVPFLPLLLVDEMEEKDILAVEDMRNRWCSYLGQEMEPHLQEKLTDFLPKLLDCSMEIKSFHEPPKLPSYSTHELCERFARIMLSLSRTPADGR
Method in brief: as §1

[5] = molecular target: T4, USP28 (UniProt Q96RU2)
T4 sequence (whole entry): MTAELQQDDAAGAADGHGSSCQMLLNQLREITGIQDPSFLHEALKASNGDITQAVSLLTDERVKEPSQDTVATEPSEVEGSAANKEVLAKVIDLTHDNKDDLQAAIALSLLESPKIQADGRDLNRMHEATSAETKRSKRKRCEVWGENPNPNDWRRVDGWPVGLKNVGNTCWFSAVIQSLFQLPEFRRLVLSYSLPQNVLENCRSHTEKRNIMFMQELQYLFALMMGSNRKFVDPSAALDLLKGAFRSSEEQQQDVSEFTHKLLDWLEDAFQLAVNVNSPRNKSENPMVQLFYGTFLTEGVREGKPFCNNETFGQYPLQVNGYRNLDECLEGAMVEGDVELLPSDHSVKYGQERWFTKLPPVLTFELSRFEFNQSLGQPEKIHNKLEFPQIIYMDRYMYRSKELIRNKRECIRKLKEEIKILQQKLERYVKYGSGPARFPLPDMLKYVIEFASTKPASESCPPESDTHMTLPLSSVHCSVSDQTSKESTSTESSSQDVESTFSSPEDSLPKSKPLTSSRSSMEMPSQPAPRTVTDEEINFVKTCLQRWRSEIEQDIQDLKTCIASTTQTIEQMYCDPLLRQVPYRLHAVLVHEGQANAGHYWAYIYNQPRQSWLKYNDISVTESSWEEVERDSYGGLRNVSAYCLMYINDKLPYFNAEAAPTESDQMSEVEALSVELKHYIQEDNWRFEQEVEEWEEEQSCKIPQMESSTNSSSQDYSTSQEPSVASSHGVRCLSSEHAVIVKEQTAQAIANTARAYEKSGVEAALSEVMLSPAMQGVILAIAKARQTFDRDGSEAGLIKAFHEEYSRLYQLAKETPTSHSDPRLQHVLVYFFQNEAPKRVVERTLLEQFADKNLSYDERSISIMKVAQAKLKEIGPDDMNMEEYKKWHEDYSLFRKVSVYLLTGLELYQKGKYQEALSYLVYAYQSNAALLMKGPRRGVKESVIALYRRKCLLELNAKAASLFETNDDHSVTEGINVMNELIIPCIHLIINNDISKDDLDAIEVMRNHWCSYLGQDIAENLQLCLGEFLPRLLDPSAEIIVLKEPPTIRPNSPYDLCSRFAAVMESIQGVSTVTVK
Method in brief: as §1

Measured: log2 ratio of Biotin-Ahx-Ub-VS probe labelling

Sequence of USP24 (Q9UPU5 whole entry): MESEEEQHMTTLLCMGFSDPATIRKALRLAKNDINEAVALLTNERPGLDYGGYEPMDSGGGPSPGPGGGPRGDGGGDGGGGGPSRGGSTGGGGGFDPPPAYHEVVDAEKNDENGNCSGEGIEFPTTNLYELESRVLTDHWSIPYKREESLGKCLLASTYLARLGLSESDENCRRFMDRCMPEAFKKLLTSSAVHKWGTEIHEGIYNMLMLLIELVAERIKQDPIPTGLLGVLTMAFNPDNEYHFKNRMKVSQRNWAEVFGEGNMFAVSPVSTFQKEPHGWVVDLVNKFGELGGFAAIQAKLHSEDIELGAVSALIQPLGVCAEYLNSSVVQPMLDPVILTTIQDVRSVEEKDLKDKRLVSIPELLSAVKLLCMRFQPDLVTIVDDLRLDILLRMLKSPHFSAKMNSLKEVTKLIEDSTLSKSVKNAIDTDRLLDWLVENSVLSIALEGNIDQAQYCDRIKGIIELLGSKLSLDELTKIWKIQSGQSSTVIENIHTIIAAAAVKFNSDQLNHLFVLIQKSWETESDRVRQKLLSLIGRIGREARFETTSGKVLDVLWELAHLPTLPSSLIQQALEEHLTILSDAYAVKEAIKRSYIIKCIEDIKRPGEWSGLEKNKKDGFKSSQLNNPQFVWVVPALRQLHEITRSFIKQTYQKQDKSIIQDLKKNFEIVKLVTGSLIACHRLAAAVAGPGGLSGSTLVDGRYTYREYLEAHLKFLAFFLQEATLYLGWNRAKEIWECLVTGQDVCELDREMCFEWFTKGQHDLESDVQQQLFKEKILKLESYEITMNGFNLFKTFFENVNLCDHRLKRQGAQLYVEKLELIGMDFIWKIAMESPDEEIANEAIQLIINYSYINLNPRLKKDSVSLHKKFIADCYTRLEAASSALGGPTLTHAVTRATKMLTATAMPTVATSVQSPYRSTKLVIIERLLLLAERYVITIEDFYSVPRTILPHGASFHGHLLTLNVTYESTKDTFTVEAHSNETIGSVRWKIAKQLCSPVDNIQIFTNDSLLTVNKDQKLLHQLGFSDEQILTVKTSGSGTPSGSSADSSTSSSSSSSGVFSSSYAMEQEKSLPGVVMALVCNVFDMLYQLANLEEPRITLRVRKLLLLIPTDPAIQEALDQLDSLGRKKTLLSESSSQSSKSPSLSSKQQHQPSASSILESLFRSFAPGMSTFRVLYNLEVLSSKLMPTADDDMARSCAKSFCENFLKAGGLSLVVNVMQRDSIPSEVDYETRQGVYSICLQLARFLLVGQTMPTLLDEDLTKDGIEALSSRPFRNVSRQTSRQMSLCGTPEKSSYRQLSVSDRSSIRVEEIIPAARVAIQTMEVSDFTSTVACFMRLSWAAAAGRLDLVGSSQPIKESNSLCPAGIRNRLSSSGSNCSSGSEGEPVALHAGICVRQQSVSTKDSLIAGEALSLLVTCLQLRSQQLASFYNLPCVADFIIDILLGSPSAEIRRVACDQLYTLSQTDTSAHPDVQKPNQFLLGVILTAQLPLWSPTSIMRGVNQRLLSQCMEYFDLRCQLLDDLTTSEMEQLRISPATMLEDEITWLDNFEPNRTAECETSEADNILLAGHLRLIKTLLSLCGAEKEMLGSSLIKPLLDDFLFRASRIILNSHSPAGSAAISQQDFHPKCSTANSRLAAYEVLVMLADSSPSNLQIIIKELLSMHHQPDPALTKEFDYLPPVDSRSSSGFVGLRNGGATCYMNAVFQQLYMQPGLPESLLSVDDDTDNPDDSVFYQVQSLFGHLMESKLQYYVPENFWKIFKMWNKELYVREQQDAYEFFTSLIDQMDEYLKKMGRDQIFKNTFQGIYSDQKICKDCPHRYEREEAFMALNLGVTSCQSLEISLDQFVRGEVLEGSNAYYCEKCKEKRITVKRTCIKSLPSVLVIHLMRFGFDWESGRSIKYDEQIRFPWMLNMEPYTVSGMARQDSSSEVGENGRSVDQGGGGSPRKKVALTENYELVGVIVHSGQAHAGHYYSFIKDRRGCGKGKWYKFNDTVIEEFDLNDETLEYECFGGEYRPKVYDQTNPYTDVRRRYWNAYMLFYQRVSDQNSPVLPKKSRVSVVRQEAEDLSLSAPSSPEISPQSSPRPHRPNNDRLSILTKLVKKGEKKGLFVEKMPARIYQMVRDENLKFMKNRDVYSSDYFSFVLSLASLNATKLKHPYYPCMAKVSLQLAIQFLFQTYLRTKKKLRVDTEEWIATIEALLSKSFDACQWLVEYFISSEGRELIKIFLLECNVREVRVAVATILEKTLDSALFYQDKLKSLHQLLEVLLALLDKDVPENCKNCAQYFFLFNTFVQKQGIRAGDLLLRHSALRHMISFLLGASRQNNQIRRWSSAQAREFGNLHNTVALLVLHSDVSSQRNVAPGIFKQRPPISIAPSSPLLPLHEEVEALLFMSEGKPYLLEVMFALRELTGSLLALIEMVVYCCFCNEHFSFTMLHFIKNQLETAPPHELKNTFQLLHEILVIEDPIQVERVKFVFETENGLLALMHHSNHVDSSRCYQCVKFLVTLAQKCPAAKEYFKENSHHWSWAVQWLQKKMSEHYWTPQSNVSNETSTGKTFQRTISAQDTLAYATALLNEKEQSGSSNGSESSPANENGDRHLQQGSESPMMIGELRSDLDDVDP

CCC(NC(=O)CCl)c1ccc(Cl)cc1 (stereo not given)
inactive: [1] -0.0763 | [2] -0.735 | [3] -0.327 | [4] -0.24 | [5] -0.504

From the supplement of paper PMC11732987, “Enantioselective OTUD7B fragment discovery through chemoproteomics screening and high-throughput optimisation” (Communications Chemistry, 2025)
